# Most compounds without a hit are left out; they make up all but 1.3% or so of the library.
# Mtb hypoxia inh: reduces hypoxia-regulated biosensor signal in M. tuberculosis. M. tuberculosis hypoxia-regulated fluorescent reporter, fluorescence. fluorescence inhibition, % (test concentration not listed). 0.1% of 300,000 active; in the data active = fluorescence inhibition mostly above about 23%, no sharp cut-off; inactive = mostly below about 17%
# MazF activator: increases E. coli MazEF RNase cleavage of RNA | FAM/BHQ RNA-DNA oligo cleavage fluorescence, 5 h | activation, % at 20 µM | 0.32% of 350,000 active | AID 504720; in the data active = activation above about 50%
# PfHsp40 rescue: restores yeast growth despite PfHsp40 toxicity; S. cerevisiae expressing PfHsp40, growth rescue, ATP luminescence; growth rescue, % at 12.5 µM; 0.68% of 340,000 active; AID 504582; in the data active = growth rescue above about 28%, passing the limit was not always enough;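 note: yeast W303a lacking pdr1 and pdr3 grown in galactose medium; growth measured after three days at 30 °C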
# TcdB inh: TcdB glycohydrolase inhibition | 0.24% of 350,000 active | AID 652162 | P18177 | TcdB glycohydrolase enzymatic assay, plate reader | inhibition, % at 9.99 µM; in the data active = inhibition above about 10%
# Sa ugtP lethal: kills S. aureus RN4220 lacking UgtP. 0.54% of 330,000 active. growth inhibition, % (concentration not given with the values). S. aureus RN4220 ugtP deletion, OD600 growth, 16 h; in the data active = growth inhibition above about 68%;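 note: plate controls were untreated wells for no effect and antibiotic for full effect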
# RN4220 kill: kills Staphylococcus aureus RN4220; 0.33% of 330,000 active; S. aureus RN4220 growth, OD600, 16 h; AID 1259311; inhibition, % (no concentration beside the values); in the data active = inhibition above about 85%;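 note: plate controls were untreated cells for no effect and reference antibiotic for full effect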
# * hit, by the source's call; i = inactive; ? = inconclusive; . = no result shown; ! = not confirmed by another sample.
SMILES,Mtb hypoxia inh,MazF activator,PfHsp40 rescue,TcdB inh,Sa ugtP lethal,RN4220 kill
CCNc1nc(NCC)nc(NN=Cc2ccc(OC)cc2)n1,-3.5,.,.,.,7.1,2.0
O=Cc1cc(OCc2ccccc2)ccc1[B-](F)(F)F,.,-7.4,160.4*,-3.2,.,.
CCOc1ccc2ccccc2c1/C=N/NC(=O)c1ccncc1,.,6.8,-0.5,10.9*,.,.
O=C1CN(S(=O)(=O)c2ccccc2)C[C@@H]2[C@@H](c3ccc(Br)cc3)[C@@H](CO)N12,.,.,.,0.5,.,.
CCNC(=O)CCSc1nc2cc(Cl)ccc2o1,21.2,1.1,110.8*,.,-4.8,-9.9
CCCSc1ccc(C2C3C(=O)N(CC)C(=O)C3[C@]3(C(=O)OC)CCCCN23)cc1 (some centres not stated),12.5,.,.,.,6.7,6.7
CC(C)NC(=S)NC(=O)c1ccc(-c2ccccc2)cc1,12.2,-12.0,59.5*,-0.5,-19.2,27.8
CC(/C=N/n1c(-c2ccncc2)n[nH]c1=S)=C\c1ccco1,.,0.9,0.8,19.5*,.,.
CCc1ccc(C(C)NC(=S)NC2CCCCC2)cc1 (configuration not stated),-5.8,1.9,82.7*,.,-4.3,-3.7
Cc1cccc(-c2n[nH]c(=S)n2N=C/C=C/c2ccco2)c1,9.4,.,.,.,-4.7,12.1
COc1ccc([N+](=O)[O-])cc1NC(=O)COC(=O)c1ccccc1C(=O)c1ccccc1,6.5,2.2,-0.8,.,-5.5,2.3
C[C@@H]1CN([C@H](C)CO)C(=O)c2cccc(N(C)C)c2O[C@H]1CN(C)S(C)(=O)=O,.,.,.,0.4,.,.
C[n+]1c(-c2ccccc2)cc(CCCCc2cc(-c3ccccc3)[n+](C)c(-c3ccccc3)c2)cc1-c1ccccc1,7.8,8.3,0.1,1.1,77.5,92.8*
O=C(C1=CC(c2csc3ccccc23)CC(OCCCCO)O1)N1CCN(Cc2ccc3c(c2)OCO3)CC1 (configuration not stated),12.4,.,.,.,6.9,1.3
CCc1ccc(C(C)NC(=S)NCc2ccc(F)cc2)cc1 (configuration not stated),-1.4,-0.1,227.2*,0.7,-12.2,-6.5
O=C(NC1CCCCC1)N[C@H]1CC[C@H](CCNS(=O)(=O)c2ccc(F)cc2)O[C@@H]1CO,.,.,.,-1.4,.,.
C[C@@]12CCC=C[C@H]1[C@H](c1ccc3ccccc3c1Br)N(Cc1ccccc1)C2=O,.,-1.3,64.6*,-0.2,.,.
Clc1ccc(C2=NCCN2)cc1,4.4,4.4,221.0*,1.0,3.9,4.3
CCn1cc(C(=O)O)c(=O)c2cc(F)c(N3CCN(C(=S)Nc4ccccc4OC)CC3)cc21,6.3,1.9,1.1,2.1,99.4*,99.1*
CN1CCN(S(=O)(=O)c2ccc(NC(=S)NC(=O)c3ccc(Cl)cc3)cc2)CC1,.,3.2,-1.5,.,90.5*,4.3
Cc1c(CCOC(=O)CC23CC4CC(CC(C4)C2)C3)sc[n+]1CC(=O)c1ccccc1,7.5,30.1,0.5,2.3,16.1,-1.9
N#C/C(=N\Nc1ccc(Cl)cc1)C(=O)c1ccsc1,.,-8.1,0.1,-0.2,.,.
COc1ccc(NC(=O)Cc2ccc(Cl)c(Cl)c2)cn1,7.2,-1.8,-0.1,0.1,-1.2,5.0
CCOC(=O)c1cnc(-n2nc(C)cc2C)nc1Nc1ccc(OC)cc1,6.0,10.3,3.1,.,-7.7,2.6
COc1cccc2c1C(=O)c1c(O)c3c(c(O)c1C2=O)C[C@@](O)(C(C)=O)C[C@@H]3O[C@H]1C[C@H](N)[C@H](O)[C@H](C)O1,.,i,50.6*,-19.5,.,.
SMILES,Mtb hypoxia inh,MazF activator,PfHsp40 rescue,TcdB inh,Sa ugtP lethal,RN4220 kill
O=C1C=C(c2ccc3c(c2)oc2ccccc23)CC(c2ccc3c(c2)OCO3)C1 (configuration not stated),2.9,.,.,.,2.0,-4.3
CC(=O)c1ccccc1OC(=O)c1ccc(-c2ccccc2)cc1,-1.0,-1.8,1.2,0.5,100.3*,9.3
COc1cccc(C=NNc2ncnc3scc(-c4ccccc4)c23)c1O,-1.1,.,.,.,45.6,11.0
CCn1c(=O)c(C(=O)NCCc2ccc(OC)c(OC)c2)c(O)c2ccccc21,-7.3,-0.4,10.2,-0.3,-4.4,9.4
Cc1nnc(N2C(=O)C(O)=C(C(=O)c3ccco3)C2c2ccc(C(C)C)cc2)s1 (configuration not stated),5.4,62.3*,0.5,.,4.9,11.8
O=C(O)C1=CCC(c2ccc(Cl)cc2)N(S(=O)(=O)c2ccc(Cl)cc2)C1c1cccc(Cl)c1 (configuration not stated),6.6,.,.,.,85.2,54.7
O=c1[nH]c2ccc(S(=O)(=O)N3CCN(c4ccccc4F)CC3)cc2s1,-5.3,1.1,8.9,.,100.6*,-12.2
CC/C(=N\Nc1ccc([N+](=O)[O-])cc1)c1ccccc1,.,-1.3,429.9*,.,.,.
Oc1ccc2c(ccc3[nH]cnc32)c1,-10.9,4.7,-0.5,16.9*,-10.0,5.4
O=C(CC1CC1)N1CC(=O)N2[C@H](CO)[C@H](c3ccc(C#Cc4ccccc4)cc3)[C@H]2C1,.,.,.,0.1,.,.
CCCOc1cccc(C2C(C(=O)c3cc4ccccc4o3)=C(O)C(=O)N2c2cc(C)on2)c1 (configuration not stated),-1.9,7.4,-1.0,0.2,99.8*,100.4*
COc1ccc(-n2nc([N+](=O)[O-])c(=NCCCN3CCCC3=O)n2O)cc1,5.2,3.3,1.1,2.2,40.9,55.6
Cc1c(CCOC(=O)C23CC4CC(CC(C4)C2)C3)sc[n+]1Cc1ccccc1,-3.7,4.3,-0.8,1.4,71.3,-7.3
C[C@@H]1CN([C@H](C)CO)C(=O)c2cc(C#Cc3ccncc3)cnc2O[C@@H]1CN(C)C(=O)CN(C)C,.,.,.,-0.2,.,.
Cc1cc([N+](=O)[O-])c2ccccc2[n+]1[O-],.,0.9,126.6*,.,76.6,8.0
CCOC(=O)c1cnc(SCC(=O)N2CCc3ccccc32)nc1N,10.4,67.8*,-0.8,.,2.8,2.5
Cc1ccc(N(Cc2ccc(C(=O)NC3CCCCC3)cc2)S(C)(=O)=O)cc1C,4.9,51.4*,7.2,.,17.1,2.4
Brc1cc2c(cc1C1Nc3ccccc3C3C=CCC31)OCO2 (configuration not stated),11.3,3.9,-0.8,.,45.2,-19.8
COc1ccc(CC(C)=NNC(=O)c2ccncc2)cc1,.,.,.,.,13.1,-0.5
COc1ccc2nc(C)cc(SCC(=O)N/N=C/c3cccc4ccccc34)c2c1,.,54.8*,-0.4,.,.,.
O=C(Nc1cccc(Cl)c1)N1CCc2ccccc2C1,2.6,-0.6,44.1*,4.3,-12.1,-2.8
COc1ccc(C(=O)N2CCN(c3ccc(NC(=O)Cc4ccccc4)cc3)CC2)cc1,.,-17.9,-0.6,0.3,.,.
CCCCn1c(=O)c(C(=O)Nc2ncccc2C)c(O)c2ccccc21,-1.1,6.1,?,1.4,100.2*,67.0
C[C@]12CCC3C(=CCc4cc(O)ccc43)C1CCC2=O (some centres not stated),0.4,.,.,.,1.9,10.1
COc1ccc(S(=O)(=O)Nc2ccc3c(c2)CC(=O)N([C@H](C)CO)C[C@H](C)[C@@H](CN(C)S(=O)(=O)c2c(C)noc2C)O3)cc1,.,.,.,0.1,.,.
Cc1[nH]c2ccc(C(=O)NC3CCCC3)cc2c1C,23.5,0.0,28.8*,6.7,11.6,9.5
O=C(O)c1cn(-c2ccc(N3CCCC3)c(F)c2)c2c(F)c(F)c(F)cc2c1=O,-4.7,0.9,-1.1,-0.2,100.3*,8.4
CC(=O)c1ccc(N2CCN(C(=O)c3cccc(Oc4ccccc4)c3)CC2)cc1,6.8,1.5,0.6,1.0,86.6*,-7.1

# Screening results: PubChem, several laboratories
